Potency and max response data for 28 molecules are collected here from PubChem BioAssay AID652283 (National Center for Advancing Translational Sciences (NCATS), 2013).

Records with an inconclusive call do not appear. The source made the active and inactive calls. The call rests on the fitted dose curve; in most records, active means well fitted inhibition curve with a large enough effect; inconclusive means small, poorly fitted or top-dose-only effect; inactive means no such curve, though single readings can be large or run the other way.

This experiment in a line: qHTS Assay for Lipid Storage Modulators: COS7 Assay against Probe and Analogs. The note with it: COS7 lipid droplet area, BODIPY imaging, 18 h; cells loaded with 400 µM oleic acid. Put shortly:
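COS7 cells treated 17-18 h with compound in 5% FBS medium, 0.2% DMSO and 400 microM oleic acid. Fixed cells stained with BODIPY 493/503 and Hoechst; lipid droplets counted from microscope images by visual review and image segmentation.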
(In general: In qHTS, concentration-response curves come from the screen itself.)
Consider `CCOc1ccc(CCNC(=O)c2cc3sccc3n2Cc2ccncc2)cc1OCC`, for which the Potency is 2.96 µM (active).

Turning to `O=C(O)c1cccc(-c2noc(-c3ccccc3F)n2)c1`, the max response was -6.12% (inactive).

Regarding `CCOc1ccc(CCNC(=O)c2ccc(C3(C(F)(F)F)N=N3)cc2)cc1OCC`, the Potency was 7.43 µM (active). On to `Cc1cc(SCc2sc(-c3ccc(C(F)(F)F)cc3)nc2C)ccc1OCC(=O)O`, for which the max response is 14.2% (inactive). As to `O=C(NC1CCCc2c1cnn2-c1ccc(F)cc1F)c1cnon1` (stereo not drawn), the max response is 13.2% (inactive). On the same count and under the same terms, the figure for `CCOC(=O)C1CCN(C(=O)C(C)(C)NC(=O)Nc2ccc(N)cc2)CC1` is -5.67% (inactive).

Consider `CCOc1ccc(CCNC(=O)c2cc3sccc3n2Cc2ccc(-n3cncn3)cc2)cc1OCC`, for which the Potency was 5.9 µM (active).

On to `O=C(NCCc1ccc2c(c1)OCO2)c1cc2sccc2n1Cc1ccccc1`, for which the max response is 19.6% (inactive). Consider `O=C(N[C@H]1CCCc2c1cnn2-c1ccc(F)cc1F)c1ccccn1`, for which the max response was 6.84% (inactive). For the molecule `CC(C)(C)OC(=O)N1CCCCC1C(=O)NC1CCCc2c1cnn2-c1ccc(F)cc1F` (stereo not drawn), the max response was 7.96% (inactive). Same read-out and setting: the figure for `O=C(c1cc2sccc2n1Cc1ccccc1)N(CCc1ccc(O)c(O)c1)Cc1ccccc1` is 10.7% (inactive). With `CCOc1ccc(CCNC(=O)c2cc3sccc3n2Cc2ccccc2)cc1OCC`, the Potency is 0.935 µM (active). The same measure, in the same setting: the figure for `CCOC(=O)C1CCN(C(=O)C(C)(C)NC(=O)Nc2ccc(Oc3ccccc3)cc2)CC1` is 6.62 µM (active).

As for `COc1cccc(-n2ncc3c2CCCC3NC(=O)c2ccccn2)c1` (stereo not drawn), the Potency was 5.9 µM (active). On to `CCOc1ccc(CCNC(=O)c2cc3sccc3n2Cc2ccccn2)cc1OCC`, for which the Potency is 1.48 µM (active). As to `CCOC(=O)C1CCN(C(=O)C(C)(C)NC(=O)Nc2cccc(-c3csc(C)n3)c2)CC1`, the max response was 3.3% (inactive). Consider `CCOC(=O)C1CCN(C(=O)C(C)(C)NC(=O)Nc2ccc(F)c(F)c2)CC1`, for which the max response was -20.8% (inactive). On to `O=C(NCCc1ccc(OCC(F)(F)F)c(OCC(F)(F)F)c1)c1cc2sccc2n1Cc1ccccc1`, for which the Potency was 2.96 µM (active). On the same count and under the same terms, under `CC(C)(C)OC(=O)NCCOCCOCCOc1ccc(-n2ncc3c2CCCC3NC(=O)c2ccccn2)cc1` (stereo not drawn) stands 18.7 µM (active); under `CC1(C)CCC(c2ccc(Cl)cc2)=C(CN2CCN(c3ccc(C(=O)NS(=O)(=O)c4ccc(N[C@H](CCN5CCOCC5)CSc5ccccc5)c(S(=O)(=O)C(F)(F)F)c4)cc3)CC2)C1`, 3.72 µM (active). For the molecule `CCOc1ccc(CCNC(=O)c2cc3ccccc3n2Cc2ccc(Cl)c(F)c2)cc1OCC`, the Potency is 0.332 µM (active). Turning to `CCOc1cc(F)c(CCNC(=O)c2cc3sccc3n2Cc2ccccc2)cc1OCC`, the max response was -106% (inactive).

Take `CCOc1ccc(CCNC(=O)c2cc3ccccc3n2C)cc1OCC`: the Potency is 16.6 µM (active). For the molecule `CCOc1ccc(CCNC(=O)CN(C)C)cc1OCC`, the max response is -3.2% (inactive). As to `CN(C)Cc1ccc(-c2nc3cccc4c3n2CCNC4=O)cc1`, the max response was 3.13% (inactive). In the case of `CCOc1ccc(CCNC(=O)c2cc3sccc3n2CCN2CCOCC2)cc1OCC`, the Potency was 2.96 µM (active). Consider `CC(C)Oc1ccc(CCNC(=O)c2cc3sccc3n2Cc2ccccc2)cc1OC(C)C`, for which the Potency is 1.66 µM (active).

With `CCOc1ccc(CCNC(=O)C2(c3ccccc3)CC2)cc1OCC`, the max response was 2.24% (inactive).
